Values joined by “and” are separate entries in the source; they are usually repeats but may differ in a detail not shown here. Equal entries are not always repeated. Results filed as inconclusive are left out. The source holds several records for some structures; these can differ, active in one and inactive in another. Active and inactive are the calls of the source. How the source made its calls, unless noted: active means hit-call score of the fitted dose curve at least 0.9, where 1 is the maximum; inactive means score below 0.9.
Legend:
[1] = ATG_GAL4_TRANS: Attagene TRANS-FACTORIAL HepG2 Assay for GAL4 (Internal Marker) (AID 2282976; active means hit-call score of the fitted dose curve at least 0.9, where 1 is the maximum); details: HepG2 Attagene TRANS GAL4 internal marker reporter
Method in brief: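 Liver HepG2 line bearing multiplexed GAL4-UAS reporter constructs; 24 h chemical treatment. Transcripts were quantified as fluorescent fragments on capillary electrophoresis after RT-PCR and HpaI cut, with activity fitted upward from DMSO.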

[2] = biological target: Estrogen-related receptor gamma (Homo sapiens) (UniProt P62508); experiment: ATG_ERRg_TRANS: Attagene TRANS-FACTORIAL HepG2 Assay for human Estrogen-Related Receptor gamma (ERRg) (AID 2282977; active means hit-call score of the fitted dose curve at least 0.9, where 1 is the maximum;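 further: hits increase reporter signal over DMSO so potencies reflect activators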); details: HepG2 Attagene TRANS reporter, ERRg transactivation
Method in brief: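 Exogenous NR-Gal4 chimera activity measured as reporter transcript induction after 24 h in transiently transfected HepG2 cells. RNA reverse-transcribed, PCR-amplified, 6-FAM-labelled and resolved by capillary electrophoresis; increase over DMSO baseline.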

[3] = biological target: Glucocorticoid receptor (Homo sapiens) (UniProt P04150); experiment: ATG_GR_TRANS: Attagene TRANS-FACTORIAL HepG2 Assay for human Glucocorticoid Receptor (GR) (AID 2282978; active means hit-call score of the fitted dose curve at least 0.9, where 1 is the maximum;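 further: activators score as hits since higher reporter transcript over DMSO is fitted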); details: HepG2 Attagene TRANS GR reporter, mRNA transcription
Chain of Glucocorticoid receptor (Homo sapiens) (P04150 whole entry, looked up, the tested form may be a part): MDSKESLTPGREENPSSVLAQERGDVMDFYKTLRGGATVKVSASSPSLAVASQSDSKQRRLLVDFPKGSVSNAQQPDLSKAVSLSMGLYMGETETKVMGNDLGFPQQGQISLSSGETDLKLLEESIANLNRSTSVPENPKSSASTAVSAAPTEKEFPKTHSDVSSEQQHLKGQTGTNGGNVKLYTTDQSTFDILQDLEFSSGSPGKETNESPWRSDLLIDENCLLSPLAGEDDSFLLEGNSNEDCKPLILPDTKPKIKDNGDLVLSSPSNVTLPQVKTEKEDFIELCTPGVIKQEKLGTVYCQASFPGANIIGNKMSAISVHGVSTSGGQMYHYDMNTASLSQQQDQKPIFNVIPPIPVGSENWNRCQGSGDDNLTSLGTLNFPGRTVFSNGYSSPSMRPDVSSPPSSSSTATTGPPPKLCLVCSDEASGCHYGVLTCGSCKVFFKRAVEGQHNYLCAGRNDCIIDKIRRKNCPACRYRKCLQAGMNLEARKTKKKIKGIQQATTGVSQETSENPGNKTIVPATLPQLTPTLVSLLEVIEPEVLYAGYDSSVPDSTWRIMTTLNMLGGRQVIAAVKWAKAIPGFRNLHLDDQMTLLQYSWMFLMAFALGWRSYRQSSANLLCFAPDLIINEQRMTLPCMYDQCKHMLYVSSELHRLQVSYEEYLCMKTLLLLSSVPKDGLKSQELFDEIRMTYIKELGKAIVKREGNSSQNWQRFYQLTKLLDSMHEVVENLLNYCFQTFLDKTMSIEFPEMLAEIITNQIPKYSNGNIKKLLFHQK
Method in brief: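 Fluorescent capillary-electrophoresis quantitation of reporter mRNA is the readout, taken 24 h after dosing human HepG2 cells carrying transiently transfected GAL4-UAS reporter units activated by chimeric NR-GAL4 fusions; activity scored as induction over DMSO.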

[4] = biological target: Bile acid receptor (Homo sapiens) (UniProt Q96RI1); experiment: ATG_FXR_TRANS: Attagene TRANS-FACTORIAL HepG2 Assay for Farnesoid X Receptor (FXR) (AID 2282979; active means hit-call score of the fitted dose curve at least 0.9, where 1 is the maximum;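 further: hits raise reporter mRNA above DMSO so AC50 marks FXR activation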); details: HepG2 Attagene TRANS FXR-GAL4 reporter transcription
Method in brief: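 After 24 h chemical treatment of transfected HepG2 cells, GAL4-UAS reporter transcripts driven by an exogenous FXR-GAL4 fusion were measured by RT-PCR and capillary electrophoresis. Increases over DMSO were fitted.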

[5] = biological target: Oxysterols receptor LXR-alpha (Homo sapiens) (UniProt Q13133); experiment: ATG_LXRa_TRANS: Attagene TRANS-FACTORIAL HepG2 Assay for human Liver X Receptor alpha (LXRa) (AID 2282980; active means hit-call score of the fitted dose curve at least 0.9, where 1 is the maximum); details: HepG2 Attagene TRANS reporter, LXRa transactivation
Chain of Oxysterols receptor LXR-alpha (Homo sapiens) (Q13133 whole entry, looked up, the tested form may be a part): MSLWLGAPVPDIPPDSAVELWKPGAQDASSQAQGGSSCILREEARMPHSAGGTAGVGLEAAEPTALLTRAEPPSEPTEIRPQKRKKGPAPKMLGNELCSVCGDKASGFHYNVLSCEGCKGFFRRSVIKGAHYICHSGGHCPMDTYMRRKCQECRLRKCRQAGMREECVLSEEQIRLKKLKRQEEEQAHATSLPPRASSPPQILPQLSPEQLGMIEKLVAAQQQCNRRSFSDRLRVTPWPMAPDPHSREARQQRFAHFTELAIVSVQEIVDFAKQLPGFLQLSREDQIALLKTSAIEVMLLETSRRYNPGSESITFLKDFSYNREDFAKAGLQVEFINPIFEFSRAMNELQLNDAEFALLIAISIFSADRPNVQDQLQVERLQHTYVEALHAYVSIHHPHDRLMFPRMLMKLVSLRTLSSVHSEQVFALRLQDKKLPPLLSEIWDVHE
Method in brief: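 In this multiplexed TRANS system, compounds act on HepG2 cells carrying GAL4-UAS reporter units and a receptor-GAL4 fusion for 24 h. Induced reporter RNA is amplified, fluorescently labelled and sized by capillary electrophoresis, with DMSO as baseline.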

[6] = biological target: Oxysterols receptor LXR-beta (Homo sapiens) (UniProt P55055); experiment: ATG_LXRb_TRANS: Attagene TRANS-FACTORIAL HepG2 Assay for human Liver X Receptor beta (LXRb) (AID 2282981; active means hit-call score of the fitted dose curve at least 0.9, where 1 is the maximum); details: HepG2 Attagene TRANS GAL4-LXRb reporter, mRNA
Chain of Oxysterols receptor LXR-beta (Homo sapiens) (P55055 whole entry, looked up, the tested form may be a part): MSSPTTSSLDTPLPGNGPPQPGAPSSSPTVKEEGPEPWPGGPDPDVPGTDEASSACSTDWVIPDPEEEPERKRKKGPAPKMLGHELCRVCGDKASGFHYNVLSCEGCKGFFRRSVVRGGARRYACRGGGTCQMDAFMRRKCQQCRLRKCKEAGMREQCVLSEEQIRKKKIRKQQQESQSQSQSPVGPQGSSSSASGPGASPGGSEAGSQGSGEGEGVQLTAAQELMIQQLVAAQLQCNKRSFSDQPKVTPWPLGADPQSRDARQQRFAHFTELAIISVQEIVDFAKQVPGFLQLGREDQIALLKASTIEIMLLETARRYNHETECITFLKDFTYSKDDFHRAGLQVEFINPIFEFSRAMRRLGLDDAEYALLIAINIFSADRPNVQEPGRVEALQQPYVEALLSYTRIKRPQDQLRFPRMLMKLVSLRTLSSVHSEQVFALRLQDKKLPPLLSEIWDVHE
Method in brief: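 After 24 h chemical treatment of transfected HepG2 cells carrying exogenous NR-Gal4 chimeras, reporter mRNA was quantified by fluorescent RT-PCR and capillary electrophoresis; activity taken as increase over DMSO controls.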

[7] = biological target: Hepatocyte nuclear factor 4-alpha (Homo sapiens) (UniProt P41235); experiment: ATG_HNF4a_TRANS: Attagene TRANS-FACTORIAL HepG2 Assay for human Hepatocyte Nuclear Factor 4 alpha (HNF4a) (AID 2282982; active means hit-call score of the fitted dose curve at least 0.9, where 1 is the maximum); details: HepG2 HNF4a transactivation reporter, mRNA readout
Chain of Hepatocyte nuclear factor 4-alpha (Homo sapiens) (P41235 whole entry, looked up, the tested form may be a part): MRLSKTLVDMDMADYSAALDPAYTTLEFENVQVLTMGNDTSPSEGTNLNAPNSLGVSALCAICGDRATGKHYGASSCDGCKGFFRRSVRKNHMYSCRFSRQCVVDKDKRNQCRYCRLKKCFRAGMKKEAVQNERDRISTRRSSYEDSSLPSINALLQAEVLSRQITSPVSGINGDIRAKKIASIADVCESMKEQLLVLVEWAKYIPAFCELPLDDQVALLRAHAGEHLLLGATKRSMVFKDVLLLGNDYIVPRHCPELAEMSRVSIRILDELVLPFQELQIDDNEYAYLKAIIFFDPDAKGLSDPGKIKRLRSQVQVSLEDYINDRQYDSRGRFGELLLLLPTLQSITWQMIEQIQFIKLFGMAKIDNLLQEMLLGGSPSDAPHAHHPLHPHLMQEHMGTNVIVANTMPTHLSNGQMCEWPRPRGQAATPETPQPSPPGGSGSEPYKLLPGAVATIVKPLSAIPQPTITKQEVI
Method in brief: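 Activity of an exogenous HNF4a–Gal4 fusion scored as induced GAL4-UAS reporter transcripts after 24 h chemical exposure of transfected human HepG2 cells. Read-out via RT-PCR with 6-FAM labelling and capillary electrophoresis; rise over DMSO baseline.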

[8] = ATG_M_06_TRANS: Attagene TRANS-FACTORIAL HepG2 Assay for M06 Transcription Factor (Internal Marker) (AID 2282983; active means hit-call score of the fitted dose curve at least 0.9, where 1 is the maximum); details: HepG2 Attagene TRANS M06 internal marker reporter
Method in brief: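 Multi-reporter-transfected HepG2, 24 h treatment; reporter transcripts quantified via RT-PCR, primer-extension labelling and CE. DMSO-normalized gain-of-signal fit.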

[9] = ATG_M_32_TRANS: Attagene TRANS-FACTORIAL HepG2 Assay for M32 Transcription Factor (Internal Marker) (AID 2282984; active means hit-call score of the fitted dose curve at least 0.9, where 1 is the maximum); details: HepG2 Attagene TRANS M32 internal marker reporter
Method in brief: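 Internal background reporter in transfected HepG2: after 24 h chemical exposure, RNA reverse-transcribed, reporter cDNA amplified, fluorescently labelled and HpaI-cut, then sized by capillary electrophoresis. Gain of signal fitted against DMSO control.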

[10] = biological target: Nuclear receptor subfamily 4 group A member 2 (Homo sapiens) (UniProt P43354); experiment: ATG_NURR1_TRANS: Attagene TRANS-FACTORIAL HepG2 Assay for human Nuclear Receptor Related Protein 1 (NURR1) (AID 2282985; active means hit-call score of the fitted dose curve at least 0.9, where 1 is the maximum); details: HepG2 Attagene TRANS reporter, mRNA readout
Chain of Nuclear receptor subfamily 4 group A member 2 (Homo sapiens) (P43354 whole entry, looked up, the tested form may be a part): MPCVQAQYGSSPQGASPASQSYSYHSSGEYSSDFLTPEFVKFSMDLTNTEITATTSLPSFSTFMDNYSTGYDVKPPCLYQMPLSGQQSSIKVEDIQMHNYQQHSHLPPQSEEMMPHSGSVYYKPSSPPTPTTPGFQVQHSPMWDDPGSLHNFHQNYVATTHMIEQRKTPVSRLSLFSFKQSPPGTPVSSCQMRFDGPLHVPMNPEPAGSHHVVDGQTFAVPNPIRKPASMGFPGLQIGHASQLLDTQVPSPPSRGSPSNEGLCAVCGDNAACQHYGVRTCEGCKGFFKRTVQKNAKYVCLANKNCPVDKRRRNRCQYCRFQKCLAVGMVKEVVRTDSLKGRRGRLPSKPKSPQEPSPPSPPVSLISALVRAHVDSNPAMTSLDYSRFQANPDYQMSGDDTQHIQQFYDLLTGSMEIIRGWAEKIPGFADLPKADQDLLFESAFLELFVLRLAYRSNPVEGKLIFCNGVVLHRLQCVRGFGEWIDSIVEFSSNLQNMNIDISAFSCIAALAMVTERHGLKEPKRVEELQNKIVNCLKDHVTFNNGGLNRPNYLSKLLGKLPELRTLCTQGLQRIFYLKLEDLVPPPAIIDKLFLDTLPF
Method in brief: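 Reporter transcript induction, measured by RT-PCR with fluorescent labelling, HpaI digestion and capillary electrophoresis, after 24 hr dosing of human HepG2 cells transiently expressing an exogenous NR-Gal4 fusion with GAL4-UAS-driven reporters; DMSO as baseline.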

[11] = biological target: Transcriptional activator Myb (Homo sapiens) (UniProt P10242); experiment: ATG_Myb_CIS: Attagene CIS-FACTORIAL HepG2 Assay for human Myeloblastosis (Myb) Proto-Oncogene Transcription Factor (AID 2282986); details: HepG2 Attagene CIS-FACTORIAL Myb reporter transcription; actives raise or lower the signal
Chain of Transcriptional activator Myb (Homo sapiens) (P10242 whole entry, looked up): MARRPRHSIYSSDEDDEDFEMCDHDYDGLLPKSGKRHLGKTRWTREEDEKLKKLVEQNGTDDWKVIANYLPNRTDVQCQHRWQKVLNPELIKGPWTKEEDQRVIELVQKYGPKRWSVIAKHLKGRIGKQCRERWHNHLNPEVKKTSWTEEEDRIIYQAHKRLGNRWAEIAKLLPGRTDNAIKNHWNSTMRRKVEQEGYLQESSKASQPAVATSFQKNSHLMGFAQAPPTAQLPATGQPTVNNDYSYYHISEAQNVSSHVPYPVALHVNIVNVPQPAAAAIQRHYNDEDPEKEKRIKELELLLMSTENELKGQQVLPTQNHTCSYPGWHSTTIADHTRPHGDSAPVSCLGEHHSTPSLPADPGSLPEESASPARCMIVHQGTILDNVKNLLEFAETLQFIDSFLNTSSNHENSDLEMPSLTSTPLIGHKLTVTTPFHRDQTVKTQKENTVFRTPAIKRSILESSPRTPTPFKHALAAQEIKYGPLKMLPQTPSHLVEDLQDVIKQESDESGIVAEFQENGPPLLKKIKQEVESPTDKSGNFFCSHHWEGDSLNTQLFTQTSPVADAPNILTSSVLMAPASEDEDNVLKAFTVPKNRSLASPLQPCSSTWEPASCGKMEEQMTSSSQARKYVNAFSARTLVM
Method in brief: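 Reporter transcript levels, quantified by fluorescent RT-PCR and capillary electrophoresis, serve as the read-out. Transfected HepG2 cells carrying cis-promoter reporter units are dosed for 24 hours, and curves are fitted bidirectionally against DMSO controls.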

[12] = biological target: Nuclear respiratory factor 1 (Homo sapiens) (UniProt Q16656); experiment: ATG_NRF1_CIS: Attagene CIS-FACTORIAL HepG2 Assay for human Nuclear Respiratory Factor 1 (NRF1) Orphan Gene (AID 2282987); details: HepG2 NRF1 cis-element reporter, Attagene multiplex; actives raise or lower the signal
Chain of Nuclear respiratory factor 1 (Homo sapiens) (Q16656 whole entry, looked up): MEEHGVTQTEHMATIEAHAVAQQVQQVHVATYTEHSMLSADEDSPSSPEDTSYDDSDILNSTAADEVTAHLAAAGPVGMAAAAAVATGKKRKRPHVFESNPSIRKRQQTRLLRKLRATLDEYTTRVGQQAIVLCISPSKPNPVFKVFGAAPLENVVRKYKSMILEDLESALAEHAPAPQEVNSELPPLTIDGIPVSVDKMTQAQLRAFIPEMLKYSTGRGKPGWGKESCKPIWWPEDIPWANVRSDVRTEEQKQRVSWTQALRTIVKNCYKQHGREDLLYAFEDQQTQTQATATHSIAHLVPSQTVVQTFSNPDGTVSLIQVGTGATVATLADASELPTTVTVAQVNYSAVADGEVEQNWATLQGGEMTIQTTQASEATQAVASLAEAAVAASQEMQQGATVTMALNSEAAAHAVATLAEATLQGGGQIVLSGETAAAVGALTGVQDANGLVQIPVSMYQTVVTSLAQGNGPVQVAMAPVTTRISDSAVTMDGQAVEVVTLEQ
Method in brief: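 Multiplexed cis-reporter assay, HepG2 cells, 24 h treatment. Total RNA → oligo(dT) RT → PCR with reporter-specific primers → 6-FAM primer extension → HpaI cut → CE. Bidirectional fit vs DMSO.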

[13] = ATG_NFI_CIS: Attagene CIS-FACTORIAL HepG2 Assay for human Nuclear Factor I (NFI) (AID 2282989); details: HepG2 cis-regulatory reporter, NFI response element transcription; actives raise or lower the signal
Method in brief: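 Read-out: reporter mRNA via RT-PCR plus capillary electrophoresis with fluorescence detection. Transiently transfected HepG2 (endogenous TF activity on cis promoters), 24 h compound exposure; gain or loss of signal fitted against DMSO.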

[14] = biological target: Myc proto-oncogene protein (Homo sapiens) (UniProt P01106); experiment: ATG_Myc_CIS: Attagene CIS-FACTORIAL HepG2 Assay for human Myelocytomatosis (Myc) Proto-Oncogene Transcription Factor (AID 2282990); details: HepG2, Attagene cis-reporter transcription factor activity; actives raise or lower the signal
Chain of Myc proto-oncogene protein (Homo sapiens) (P01106 whole entry, looked up, the tested form may be a part): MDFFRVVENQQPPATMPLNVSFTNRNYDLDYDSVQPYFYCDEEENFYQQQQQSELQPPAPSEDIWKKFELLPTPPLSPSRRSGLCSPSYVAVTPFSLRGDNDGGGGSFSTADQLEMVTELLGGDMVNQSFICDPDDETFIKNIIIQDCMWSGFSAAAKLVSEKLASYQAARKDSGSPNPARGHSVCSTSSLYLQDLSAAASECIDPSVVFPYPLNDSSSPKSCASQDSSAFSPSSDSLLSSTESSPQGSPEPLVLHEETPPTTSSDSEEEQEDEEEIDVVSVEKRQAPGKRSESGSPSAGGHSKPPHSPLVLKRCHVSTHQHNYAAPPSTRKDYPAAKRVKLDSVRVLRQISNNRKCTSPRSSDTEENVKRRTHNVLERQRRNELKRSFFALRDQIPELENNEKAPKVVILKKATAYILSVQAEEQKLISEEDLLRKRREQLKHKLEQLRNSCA
Method in brief: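 After 24 h chemical treatment of HepG2 cells carrying multiplexed cis-regulated reporter constructs, reporter transcripts quantified by RT-PCR and capillary electrophoresis of fluorescent fragments. Gain or loss fitted against DMSO baseline.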

[15] = ATG_NF_kB_CIS: Attagene CIS-FACTORIAL HepG2 Assay for human Nuclear Factor Kappa B (NF-kB) (AID 2282991); details: HepG2 Attagene cis-factorial NF-kB reporter mRNA; actives raise or lower the signal
Method in brief: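 Transient MRTU transfection of human HepG2 liver cells → 24 h chemical exposure → total RNA, oligo(dT) RT → PCR, 6-FAM primer extension, HpaI digest 2 h 37 C → CE fragment analysis. Bidirectional fitting, DMSO negative control.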

[16] = ATG_NRF2_ARE_CIS: Attagene CIS-FACTORIAL HepG2 Assay for human Nuclear Factor Erythroid 2 Related Factor 2 (NFR2) response to Antioxidant Response Elements (ARE) (AID 2282992); details: HepG2 Attagene ARE/NRF2 reporter, transcription factor activity; actives raise or lower the signal;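 on AC50: reporter mRNA level measured by RT-PCR and capillary electrophoresis fluorescence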
Method in brief: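 Fluorescence intensity of reporter-specific cDNA fragments, separated by capillary electrophoresis, reflects mRNA induction in transfected HepG2 cells at 24 h. Activity is fitted bidirectionally, DMSO serving as baseline.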

[17] = ATG_Oct_MLP_CIS: Attagene CIS-FACTORIAL HepG2 Assay for human Octamer-Binding Transcription Factor (Oct) (AID 2282993); details: HepG2 Attagene cis-factorial Oct reporter, mRNA; actives raise or lower the signal
Method in brief: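 Read-out: reporter mRNA via RT-PCR plus capillary electrophoresis of 6-FAM-labelled fragments. Transiently transfected HepG2, 24 h exposure, endogenous TF activity on cis elements. Gain or loss of signal fitted relative to DMSO.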

[18] = BSK_3C_TissueFactor: BioMAP Diversity Plus: 3C Assay for Tissue Factor Biomarker Activity (AID 2282997); details: BioMAP 3C HUVEC, tissue factor biomarker readout; actives raise or lower the signal
Method in brief: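 In this endothelial system, HUVEC are treated for 24 h and Tissue Factor is assessed by ELISA, normalised to DMSO.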

[19] = BSK_3C_uPAR: BioMAP Diversity Plus: 3C Assay for Urokinase-type plasminogen activator receptor (uPAR) Biomarker Activity (AID 2282998); details: BioMAP 3C HUVEC, uPAR biomarker ELISA; actives raise or lower the signal
Method in brief: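 HUVEC primary cells; 24 h post-dose; uPAR by ELISA; gain or loss of signal fitted bidirectionally vs DMSO baseline.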

[20] = biological target: Cellular tumor antigen p53 (Homo sapiens) (UniProt P04637); experiment: ATG_p53_CIS: Attagene CIS-FACTORIAL HepG2 Assay for human p53 Transcription Factor (AID 2282994); details: HepG2 p53 cis-element reporter, Attagene mRNA; actives raise or lower the signal
Chain of Cellular tumor antigen p53 (Homo sapiens) (P04637 whole entry, looked up): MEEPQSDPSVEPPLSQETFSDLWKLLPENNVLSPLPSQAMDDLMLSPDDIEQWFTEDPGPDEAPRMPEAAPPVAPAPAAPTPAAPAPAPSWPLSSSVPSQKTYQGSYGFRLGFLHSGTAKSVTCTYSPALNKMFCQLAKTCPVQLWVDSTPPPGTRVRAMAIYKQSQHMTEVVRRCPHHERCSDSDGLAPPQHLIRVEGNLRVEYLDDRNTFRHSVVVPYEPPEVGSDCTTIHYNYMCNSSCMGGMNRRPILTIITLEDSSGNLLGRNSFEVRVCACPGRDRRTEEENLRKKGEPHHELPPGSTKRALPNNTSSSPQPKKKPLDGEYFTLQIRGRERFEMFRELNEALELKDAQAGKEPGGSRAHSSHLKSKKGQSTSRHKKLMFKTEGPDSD
Method in brief: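 Transiently transfected HepG2 (multiple cis reporter transcription units); exposure 24 h; reporter RNA via RT-PCR, 6-FAM extension, 2 h HpaI digest at 37 C, CE detection; DMSO baseline.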

Measured: AC50

COc1ccc(C(c2ccc(OC)cc2)C(Cl)(Cl)Cl)cc1
active: [4] 26.5 µM | [17] 37.6 µM | [19] 30.1 µM
inactive: [1] | [2] | [3] | [4] | [5] | [6] | [7] | [8] | [9] | [10] | [11] | [12] | [13] | [14] | [15] | [16] | [17] | [18]

CCNc1nc(Cl)nc(NC(C)C)n1
not listed: [4] | [10] | [14] | [20]
inactive: all other assays above

COC(=O)C=C(C)OP(=O)(OC)OC
active: [16] 50 µM
not listed: [1] | [5] | [8] | [15]
inactive: all other assays above

Cc1cc(Cl)ccc1OCC(=O)O
not listed: [2] | [4] | [14] | [15] | [20]
inactive: all other assays above

CCOP(=S)(OCC)SCn1c(=O)oc2cc(Cl)ccc21
active: [16] 16 µM | [17] 14.1 µM
not listed: [2] | [7] | [15] | [20]
inactive: all other assays above

CON(C)C(=O)Nc1ccc(Cl)c(Cl)c1
active: [16] 27.8 µM [middle of 4 runs]
not listed: [4] | [20]
inactive: all other assays above

CCCC1COC(Cn2cncn2)(c2ccc(Cl)cc2Cl)O1 (configuration not stated)
active: [16] 27.1 µM | [17] 8.1 µM
inactive: [1] | [3] | [5] | [6] | [7] | [8] | [9] | [10] | [11] | [12] | [13] | [14] | [15] | [16] | [17] | [18] | [19]

CC1COC(Cn2cncn2)(c2ccc(Oc3ccc(Cl)cc3)cc2Cl)O1 (configuration not stated)
active: [16] 1.88 µM | [17] 2.45 µM | [18] 31.5 µM | [19] 28.4 µM
not listed: [1] | [7] | [10] | [14] | [15] | [20]
inactive: all other assays above

CC(C)Oc1cc(-n2nc(C(C)(C)C)oc2=O)c(Cl)cc1Cl
active: [16] 7.62 µM | [17] 10.6 µM | [19] 32 µM
not listed: [2] | [5] | [14]
inactive: all other assays above

COC(=O)N(OC)c1ccccc1COc1ccn(-c2ccc(Cl)cc2)n1
active: [16] 0.635 µM | [17] 0.702 µM | [19] 20 µM
not listed: [10] | [15] | [20]
inactive: all other assays above

CNC(=O)ON=CC(C)(C)SC
inactive: [1] | [2] | [3] | [4] | [5] | [6] | [7] | [8] | [9] | [10] | [11] | [12] | [13] | [14] | [15] | [16] | [17] | [18] | [19]
active: [12] 43.4 µM

COc1nc(NC(C)C)nc(NC(C)C)n1
inactive: [2] | [3] | [4] | [5] | [6] | [7] | [8] | [9] | [10] | [11] | [12] | [13] | [15] | [16] | [17] | [20] | [18] | [19]
active: [17] 41.1 µM
